Source: PubChem BioAssay
The source made the active and inactive calls.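 The calls were made as follows, unless noted: active = NADPH fluorescence slope more negative than the mean of all samples by about 3 SD, 99.7% confidence; inactive = the rest.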

Experiments:
[1] = inhibitors of TNFa-induced NFkB p65 translocation, primary screen, imaging, HUVEC, MLSMR starter and 10KST1 sets (AID 438;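 active = inhibition above 20% together with a positive visual image hit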;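 also: compound added about 3h40 before a 20 min TNFalpha stimulation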;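 as to inhibition: signal is the nuclear over cytoplasmic p65 intensity ratio per well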); conditions: HUVEC TNFa-induced p65 nuclear translocation; cell count: measured here: nuclei count (cytotoxicity indicator), at 2.08 µM; inhibition: at 2 µM, stronger effect = higher value, 0% TNFa-plus-vehicle, 100% no-TNFa wells
[2] = inhibitors of mutant huntingtin aggregation, primary screen, imaging, exon1htt(103Q)mCFP cells, high-content imaging (AID 483;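 active = visual image review flags a hit and inhibition of aggregation exceeds 20%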;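 also: compound exposure lasted 3 days before fixation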;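 as to nuclei count: percent of the per-plate median nuclei count of sample wells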); conditions: exon1htt(103Q)mCFP cell line, aggregate imaging, at 2 µM; inhibition of aggregation: stronger effect = higher value; nuclei count: measured here: cell count, toxicity
[3] = inhibitors of E-selectin induction by TNFa, primary screen, imaging, HUVEC, immunofluorescence, MLSMR starter and 10KST1 sets (AID 487;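 active = visually confirmed hit in the image check and inhibition above 20%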;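 as to inhibition: signal is fraction of cell area covered by stained E-selectin grains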;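 as to nuclei count: 100% = median nuclei count of all wells on the same plate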); conditions: HUVEC TNFalpha-induced E-selectin immunofluorescence imaging, at 2 µM; inhibition: stronger effect = higher value; nuclei count: measured here: cell number, toxicity
[4] = target: Voltage-gated potassium channel subunit beta-2 (Rattus norvegicus) (UniProt P62483); experiment: KvBeta enzyme negative modulators, primary screen, biochemical, NADPH fluorescence (AID 622;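 active = fluorescence slope higher than the sample average by over 3 SD, cut at about -0.22 in these data, passing the limit was not always enough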;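 also: slope of raw intensity against log time taken from 70 to 1610 s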); conditions: recombinant KvBeta, 4-cyanobenzaldehyde reduction, at 10 µM, stronger effect = higher value
Chain of Voltage-gated potassium channel subunit beta-2 (Rattus norvegicus) (P62483 whole entry, looked up): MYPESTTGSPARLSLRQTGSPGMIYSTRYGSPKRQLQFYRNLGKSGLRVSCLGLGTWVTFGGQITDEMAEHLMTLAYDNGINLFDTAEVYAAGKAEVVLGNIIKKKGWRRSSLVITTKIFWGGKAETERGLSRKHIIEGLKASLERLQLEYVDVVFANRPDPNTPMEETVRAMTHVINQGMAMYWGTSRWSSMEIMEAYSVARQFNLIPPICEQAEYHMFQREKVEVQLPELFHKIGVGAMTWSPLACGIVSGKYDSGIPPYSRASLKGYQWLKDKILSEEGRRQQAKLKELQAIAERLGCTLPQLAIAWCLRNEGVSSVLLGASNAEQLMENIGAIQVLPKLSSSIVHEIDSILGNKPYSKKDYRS

[5] = target: Voltage-gated potassium channel subunit beta-2 (Rattus norvegicus) (UniProt P62483); experiment: KvBeta positive modulators, primary screen, biochemical, NADPH fluorescence (AID 623); conditions: Recombinant KvBeta, NADPH fluorescence decrease slope, 10 min; at 10 µM; stronger effect = lower value;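 also: fluorescence intensity change per second fitted from 20 to 320 s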
[6] = target: Alpha-2C adrenergic receptor (Homo sapiens) (UniProt P18825); experiment: modulators of alpha2C/GIRK thallium flux, primary screen, cell-based, HEK293 alpha2C/GIRK1/2 (AID 624;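 active = fluorescence slope after compound addition differing from the mean of all screened samples at 99.7% confidence, in either direction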;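 also: slope of fluorescence ratio to pre-addition baseline per second over 15 to 24 s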); conditions: thallium flux BTC fluorescence, at 10 µM, actives lie on both sides
Chain of Alpha-2C adrenergic receptor (Homo sapiens) (P18825 whole entry, looked up): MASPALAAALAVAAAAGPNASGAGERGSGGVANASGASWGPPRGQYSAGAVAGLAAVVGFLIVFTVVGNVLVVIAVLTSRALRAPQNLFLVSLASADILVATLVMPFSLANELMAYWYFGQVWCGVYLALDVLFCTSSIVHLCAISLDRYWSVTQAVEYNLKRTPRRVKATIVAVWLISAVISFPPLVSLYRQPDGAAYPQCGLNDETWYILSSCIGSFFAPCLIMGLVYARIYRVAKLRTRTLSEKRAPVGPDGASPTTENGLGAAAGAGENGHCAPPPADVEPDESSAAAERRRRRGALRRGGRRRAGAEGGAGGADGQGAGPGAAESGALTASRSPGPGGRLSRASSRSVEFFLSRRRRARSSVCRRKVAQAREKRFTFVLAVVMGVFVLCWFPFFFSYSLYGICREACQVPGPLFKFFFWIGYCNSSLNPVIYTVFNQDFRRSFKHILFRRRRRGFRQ

[7] = inhibitors of Sendai virus-induced IRF3 signaling, primary screen, TLR/RLR signaling modifier project, cell-based, Sendai virus stimulus, luciferase, 10K MLSCN set (AID 602276;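 active = inhibition at or above 50% at 10 µM; inactive = inhibition below 50%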;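 also: firefly luciferase from ISG56 promoter only with Renilla not read in this screen; 0% = Sendai virus plus DMSO and 100% = medium plus DMSO without virus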); conditions: HEK293 RL24 IRF3 luciferase reporter, at 10 µM, stronger effect = higher value
[8] = inhibitors of poly I:C-induced TLR3 signaling, primary screen, cell-based, poly I:C stimulus, luciferase, 10K MLSCN set (AID 602277;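 active = inhibition of the reporter signal at or above 50%; inactive = inhibition below 50%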); conditions: HEK293-TLR3 RL24 IRF3 luciferase reporter, at 10 µM, stronger effect = higher value

Compound | cell count [1] | inhibition [1] | inhibition of aggregation [2] | nuclei count [2] [%] | inhibition [3] | nuclei count [3] [%] | fluorescence slope [4] | NADPH fluorescence slope [5] | slope [6] | inhibition [7] | inhibition [8]
C=CCOC(=O)CCC(=O)Nc1cc(OC)nc(OC)n1 | 653 | -12.9% (inactive) | -1.7% (inactive) | 109 | -0.8% (inactive) | 116 | -0.422 (inactive) | -4.9e-06 (inactive) | 0.00745 (inactive) | 12.4% (inactive) | 19.2% (inactive)
CC(CCc1ccccc1)NC(=O)CSc1nc(N)cc(N)n1 (centres undefined) | 253 | -6% (inactive) | -23.7% (inactive) | 10.8 | -41.5% (inactive) | 99.2 | -0.483 (inactive) | -4.4e-05 (inactive) | 0.00545 (inactive) | 8.76% (inactive) | 10.6% (inactive)
CCn1cc(C(=O)NC2CCc3ccccc32)c(=O)c2ccc(C)nc21 (centres undefined) | 727 | -2.2% (inactive) | -0.4% (inactive) | 100 | -37% (inactive) | 110 | -0.559 (inactive) | 2.4e-05 (inactive) | 0.00594 (inactive) | 7.46% (inactive) | 13.4% (inactive)
Cc1ccc(S(=O)(=O)N2CCCC2C(=O)OCc2nc3ccccc3s2)cc1 (centres undefined) | 459 | -1.1% (inactive) | 4.3% (inactive) | 116 | -89% (inactive) | 110 | -0.519 (inactive) | -5.7e-05 (inactive) | 0.00533 (inactive) | 8.31% (inactive) | 25.2% (inactive)
COc1ccc(-c2cc3ccc(OCc4nn[nH]n4)cc3oc2=O)cc1 | 399 | -17.5% (inactive) | 5.4% (inactive) | 81.6 | -24.5% (inactive) | 84.5 | -0.00551 (active) | 1.1e-06 (inactive) | 0.00437 (inactive) | 8.69% (inactive) | -13% (inactive)
COc1ccc(N2CCN(CCCNC(=O)C3CCCN(S(=O)(=O)c4cnc[nH]4)C3)CC2)cc1 (centres undefined) | 604 | 33.9% (active) | -29.9% (inactive) | 89.3 | -87.7% (inactive) | 122 | -0.537 (inactive) | -5.9e-06 (inactive) | 0.0058 (inactive) | -10.4% (inactive) | 17.4% (inactive)
COC(=O)Cc1c(C)nc2nc[nH]n2c1=O | 648 | -6% (inactive) | 2.1% (inactive) | 103 | -21.9% (inactive) | 104 | -0.313 (inactive) | -4e-05 (inactive) | 0.0059 (inactive) | 8.47% (inactive) | 13.4% (inactive)
O=C(Nc1ccccc1C(=O)N1CCOCC1)C1COc2ccccc2O1 (centres undefined) | 355 | 3.3% (inactive) | -5.7% (inactive) | 105 | -70.1% (inactive) | 123 | -0.437 (inactive) | -1.5e-05 (inactive) | 0.00506 (inactive) | 6.31% (inactive) | 11.6% (inactive)
CC(=O)Nc1c(C(=O)O)[nH]c2ccccc12 | 463 | -9.1% (inactive) | -7.5% (inactive) | 96 | -46.4% (inactive) | 104 | -0.367 (inactive) | -2e-05 (inactive) | 0.00513 (inactive) | 0.607% (inactive) | 19.4% (inactive)
O=C(CSc1nc(-c2ccco2)cc(C(F)(F)F)n1)NCCCn1ccnc1 | 674 | -1.9% (inactive) | 2.9% (inactive) | 119 | -43.1% (inactive) | 113 | -0.537 (inactive) | 2.4e-05 (inactive) | 0.0076 (inactive) | -4.59% (inactive) | 13.6% (inactive)
COc1ccccc1CC(=O)NCc1ccc2c(c1)OCO2 | 372 | -0.6% (inactive) | -2.1% (inactive) | 101 | -81% (inactive) | 114 | -0.392 (inactive) | -5.4e-05 (inactive) | 0.00532 (inactive) | 7.81% (inactive) | -10.6% (inactive)
CCc1ccccc1N1CC23C=CC(O2)C(C(=O)O)C3C1=O (centres undefined) | 591 | -3.4% (inactive) | -8.2% (inactive) | 103 | -23.4% (inactive) | 105 | -0.515 (inactive) | -2.2e-05 (inactive) | 0.00685 (inactive) | 12.3% (inactive) | 36.8% (inactive)
C=CCn1c(SCC(=O)O)nnc1-c1cccc(Cl)c1 | 753 | 1.3% (inactive) | -0.4% (inactive) | 103 | 19.3% (inactive) | 108 | -0.453 (inactive) | -8e-06 (inactive) | 0.00296 (inactive) | 8.76% (inactive) | 18.9% (inactive)
O=C(CCCCCN1C(=O)CCC1=O)NCc1ccccc1 | 581 | -15.5% (inactive) | -2% (inactive) | 106 | -64.5% (inactive) | 105 | -0.605 (inactive) | -4.8e-05 (inactive) | 0.00553 (inactive) | 12.6% (inactive) | 24.6% (inactive)
CCCCC(O)(C(NC=O)C(=O)OC)C(F)(F)F (centres undefined) | 703 | -10.7% (inactive) | 12.7% (inactive) | 67.6 | -10.7% (inactive) | 113 | -0.489 (inactive) | 9.5e-07 (inactive) | 0.00464 (inactive) | 22% (inactive) | 16% (inactive)
N#Cc1c(N)c(C(=O)c2ccccc2)n2c1CCCC2 | 270 | -3.7% (inactive) | -10.6% (inactive) | 86.4 | -11.6% (inactive) | 96.6 | -0.46 (inactive) | -1.7e-05 (inactive) | 0.006 (inactive) | -3.25% (inactive) | 14.6% (inactive)
Cc1noc(C)c1CSc1nc2ccccc2s1 | 588 | -2.3% (inactive) | -7.7% (inactive) | 113 | -4.7% (inactive) | 102 | -0.515 (inactive) | 2.9e-05 (inactive) | 0.00595 (inactive) | 4.37% (inactive) | -21.8% (inactive)
N#CC(C(=O)NCCc1ccccc1)c1nc2ccccc2nc1N1CCOCC1 (centres undefined) | 389 | 5.7% (inactive) | -43.6% (inactive) | 103 | -176% (inactive) | 118 | -0.401 (inactive) | -2e-05 (inactive) | 0.00348 (inactive) | -27.6% (inactive) | -40.4% (inactive)
O=C(CSc1n[nH]c(-c2cccs2)n1)N1CCN(S(=O)(=O)c2ccccc2)CC1 | 785 | 13.3% (inactive) | 4.1% (inactive) | 104 | -77% (inactive) | 140 | -0.639 (inactive) | 3e-05 (inactive) | 0.0053 (inactive) | 17% (inactive) | 28.7% (inactive)
